# PABP FP inh: PABP-poly(A) binding inhibition; P11940; AID 2014; hit rate 1% among 290,000; inhibition, % at 35 µM; PABP-poly(A) RNA binding, fluorescence polarization;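 further: calls also rest on retests at 20 µM and on dose response follow-up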
# Target sequence (P11940 whole entry, looked up): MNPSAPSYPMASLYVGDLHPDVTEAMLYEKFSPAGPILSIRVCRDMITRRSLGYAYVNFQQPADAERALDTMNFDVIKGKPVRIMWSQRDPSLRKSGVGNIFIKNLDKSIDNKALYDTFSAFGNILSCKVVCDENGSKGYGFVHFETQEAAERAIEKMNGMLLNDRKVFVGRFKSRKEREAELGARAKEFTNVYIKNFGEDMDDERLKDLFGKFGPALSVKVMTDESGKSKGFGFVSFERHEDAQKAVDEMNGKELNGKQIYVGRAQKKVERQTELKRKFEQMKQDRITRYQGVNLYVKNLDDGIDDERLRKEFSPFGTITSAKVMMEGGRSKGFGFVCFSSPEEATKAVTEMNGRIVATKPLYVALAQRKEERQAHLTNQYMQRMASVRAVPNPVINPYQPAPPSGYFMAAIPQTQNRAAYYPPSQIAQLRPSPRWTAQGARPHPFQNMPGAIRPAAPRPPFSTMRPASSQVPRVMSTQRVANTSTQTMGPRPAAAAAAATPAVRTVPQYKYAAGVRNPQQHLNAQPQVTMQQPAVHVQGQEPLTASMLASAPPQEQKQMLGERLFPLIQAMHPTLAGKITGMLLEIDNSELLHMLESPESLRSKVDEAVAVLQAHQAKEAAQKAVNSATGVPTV
# eIF4H FP inh: inhibitors of RNA binding by human eIF4H; Q15056; eIF4H fluorescence polarization binding assay; inhibition, % at 35 µM; hit rate 0.94% among 290,000;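 further: calls also rest on retests at 20 µM and on dose response follow-up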
# PABP1 MLLE inh: inhibitors of microRNA-mediated deadenylation, human PABP1 MLLE binding. P11940. GST-MLLE / FITC-PAM2 fluorescence polarization. inhibition, % at 20 µM. hit rate 0.36% among 360,000; in the data active means inhibition above about 35%, passing the limit was not always enough;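 further: plate controls were DMSO wells with GST-MLLE for no effect and wells lacking GST-MLLE protein for full effect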
# PERK inhibitor: human PERK inhibition, primary cell-based screen; inhibition, % at 5.6 µM; hit rate 0.17% among 220,000; AID 1416; CHO PERK-DD fusion, SEAP luminescence translation reporter;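 active means inhibition above the mean inhibition of all tested compounds plus 3 SD, set separately per screening campaign, cut at about 2.9% in these data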;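 further: PERK kinase domain activated by AP20187 dimerizer at 100 nM; 0% = DMSO with dimerizer and 100% = rapamycin at 8.4 µM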
# GRK2 inh: human GRK2 inhibition via aptamer displacement. bead flow cytometry, FAM-aptamer displacement from GRK2. AID 488847. inhibition of aptamer binding, % at 10 µM. hit rate 0.59% among 330,000. P25098;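 active means inhibition of aptamer binding above 40%, roughly 3 SD of noise, on plates passing a quality check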;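 further: median bead fluorescence of bound FAM aptamer so fluorescent compounds give negative values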
# Active calls of the source: *; i = inactive; u = inconclusive; x = no result given; ! = a repeat was not active. Only some compounds are listed: those with a hit (about 1.9% of all), similar ones and a draw of the others. Unless noted, how the calls were made is not given here.
SMILES,PABP FP inh,eIF4H FP inh,PABP1 MLLE inh,PERK inhibitor,GRK2 inh
O=C(O)c1ccc(Cl)c2c1C1C=CCC1C(c1ccccn1)N2 (stereo not given),81*,100*,x,1,47*
CC(=O)c1c(N2CCN(c3ccccn3)CC2)nc(=S)n(-c2ccccc2)c1C,1.9*,u,16,0,4
O=C1Nc2ccccc2N2CCCC12 (stereo not given),1,-4,x,1,38
Cc1ccc(C(=O)Nc2ccccc2N2CCCC2)cc1,83*,83*,-1,x,1
CCCc1nc2cc(CC(=O)OC)ccc2o1,-4,0,0,3.1*,3
Cc1cc(C(=O)COC(=O)c2ccc(Br)o2)c(C)n1Cc1ccco1,-13,5,x,1,3
COc1ccc(CC(=O)NCc2ccc(Cl)cc2)cc1S(=O)(=O)N1CCOCC1,x,x,-10,x,x
Cc1ccc(CNC(=O)CCC2CCCN(Cc3c(C)nn(C(C)C)c3C)C2)o1 (stereo not given),8,6,-3,0,0
Cc1ccc2cc3c(N)c(C(=O)Nc4c(C)[nH]c(=O)[nH]c4=O)sc3nc2c1,81*,5,-1,0,4
COC1=CC(=NCl)C=CC1=NCl,x,x,41*,x,x
Cc1c(C(=O)OCC2CCCO2)[nH]c2c1C(=O)CC(c1ccco1)C2 (stereo not given),43*,90*,0,-1,17
O=[N+]([O-])c1cc(CN2CCCC2)c2cccnc2c1O,2,87*,15,1,0
O=C(CN1CCN(c2ccccc2)CC1)NC(=O)NCc1ccco1,4,-8,13,1,0
O=C(NNC(=O)c1ccncc1)Nc1ccc([N+](=O)[O-])cc1,58*,-1,-8,0,7
c1cn(CCCNC2CCCCCCC2)cn1,x,x,5,x,1
Cc1onc(-c2ccccc2Cl)c1C(=O)NCc1nnnn1-c1ccc(F)cc1,x,x,-14,x,0
O=C1C(Br)=Cc2cccc3cccc1c23,u,u,83,0,3
O=C(Cn1sc2ccccc2c1=O)NC12CC3CC(CC(C3)C1)C2,-2,2,53*,1,2
COc1ccc(OCCN2CCC(C(=O)NC(c3ccsc3)c3ccccc3C)CC2)cc1 (stereo not given),x,x,-3,x,x
O=C(CCl)Nc1cccc2ncccc12,31*,104*,14,1,0
COc1cc(C)c(CNc2ccc(OC)c(OC)c2)cc1C,81*,63*,x,1,6
COc1cccc(/C=C2\SC(=S)N(CCCC(=O)Nc3cc(C)on3)C2=O)c1,18*,u,-66,x,0
CCOC(=O)c1cccc(NC(=O)Cn2nc(C)n3cccc3c2=O)c1,-9,-7,11,x,0
O=C(O)C(CCCCNS(=O)(=O)c1ccc(F)cc1)NS(=O)(=O)c1ccc(F)cc1 (stereo not given),71*!,96*!,-14,x,0
COc1cccc(CNC(=O)COC(=O)c2nc(Cl)c(Cl)c(Cl)c2Cl)c1,x,x,-46,x,0
SMILES,PABP FP inh,eIF4H FP inh,PABP1 MLLE inh,PERK inhibitor,GRK2 inh
C=CCN(CC=C)C(=S)NC(=O)c1ccc(OC)c(Br)c1,-2,3,44*,-2,2
Cc1cc(C)n(C(=O)CNC(=O)c2ccc(Cl)cc2Cl)n1,7,-2,0,x,0
C=CCN(c1ccccc1)S(=O)(=O)c1cccc(C(=O)O)c1,14,-17,14,3.4*,0
Cc1ccc(-c2nc(SC(C)C(=O)N3CCCC3)n[nH]2)cc1 (stereo not given),x,x,-26,x,2
CCOc1ccc2c(c1)n([O-])c1c([n+]2=O)CCCC1,-3,-3,43*,2,x
Cc1c(C(=O)OCC[N+]2(C)CCCCC2)oc2ccccc12,55*,4,-103,2,1
COc1ccccc1C(=O)NC(=S)N1CCCc2ccccc21,57*,32,17,2,7
CC(C)c1ccc(/C=C2\SC(=O)N(CC(=O)NC3C=CS(=O)(=O)C3)C2=O)cc1 (stereo not given),-14,46,15,x,0
Nc1ncnc2c1ncn2[C@@H]1O[C@H](C(=O)NCc2ccc(OC(F)(F)F)cc2)[C@@H](O)[C@H]1O,x,x,-12,x,x
CC(=O)c1cnc(Nc2cccc(C)c2)s1,-1,-3,-32,0,1
COc1ccc(OC)c(NC(=O)COC(=O)CN(C)S(=O)(=O)c2ccc(C)cc2)c1,1,-2,4,1,100*
Cc1ccc(C(=O)O)cc1N1C(=O)c2cccc3c([N+](=O)[O-])ccc(c23)C1=O,77*,101*,21,x,x
COC(=O)C1=COC(OC2OC(CO)C(O)C(O)C2O)C2C1C=CC2(O)CO (stereo not given),62*,89*,-1,x,33
N=c1oc2cc(O)ccc2cc1C(=O)Nc1ccccn1,0,u,x,0,0
CCCCC(CC)CNC(=O)C(=O)c1ccccc1NC(C)=O (stereo not given),-8,-6,8,1,0
CC1CCCCN1CC(=O)Nc1sccc1C#N (stereo not given),59*,75*,-22,1,3
CCc1c(O)nc(SCC(=O)Nc2ccccc2OC)n(-c2ccccc2C)c1=O,x,x,46*,x,0
CCSCc1nnc(SCC(=O)Nc2nc3ccccc3s2)n1C,60*,3.0*,-113,0,0
O=C(NCCc1ccccc1)c1coc(=O)c(Br)c1,-3,12,8,x,0
CCCCCn1c(=O)[nH]c2cc(C(=O)O)ccc2c1=O,24,6,2,0,0
CCn1cc(C(=O)NCC(OC)OC)c(=O)c2cc(S(=O)(=O)N3CCC(C)CC3)ccc21,2,6,-2,x,1
C[C@@H]1CN([C@H](C)CO)C(=O)CCCn2nncc2CO[C@H]1CN(C)Cc1ccccc1C(F)(F)F,x,x,7,x,x
O=C(O)c1cc(-c2ccc(/C=C3/SC(=S)N(Cc4ccccc4)C3=O)o2)ccc1Cl,9.1*,86*,i,0,x
N#Cc1c(NC(=O)CN2CCCCC2)sc2c1CCC2,66,45*,24,0,4
CCOC(=O)CN1C(=O)C2(OCCCO2)c2ccccc21,0,-6,-2,1,1
Nc1nc(SCC(=O)N2CCN(c3ccc(F)cc3)CC2)n[nH]1,x,x,-1,x,0
COc1ccc(C(=O)NC(=S)N2CCCc3ccccc32)cc1OC,6,7,41*,1,6
COc1cc(C(=S)N2CCCCC2)ccc1OCC(=O)Nc1ccccc1Cl,5,-7,19,2,1
CC1CN(C(=S)NC(=O)c2ccc(Cl)cc2)CC(C)O1 (stereo not given),0,-8,-32,x,2
